In PubChem BioAssay (Tox21):
Records with an inconclusive call do not appear. A call without a number means that no potency is given here. Activity calls are given as the source filed them. Calls come from the whole dose curve. Positions of bridges follow the written chain, without caps; N, C: chain ends. Non-standard residues stand in square brackets, D forms with d. Residues, ends and D or L forms follow the SMILES beside them. *: point of attachment. X1 = CC[C@@H](C)[C@@H](N)C1=N[C@H](C(=O)*)CS1; d(aIle) = CC[C@H](C)[C@@H](N)C(=O)O; dOrn = NCCC[C@@H](N)C(=O)O

tested on: thyroid hormone receptor (rat, GH3 cells); experiment: qHTS assay to identify small molecule agonists of the thyroid receptor (TR) signaling pathway (AID 743066); conditions: GH3.TRE-Luc cells, TR agonist luciferase, 24 h; series mostly up to 83.9 µM

Compound	Potency
C/C(=C\C(=O)OCCCCCCCCC(=O)O)C[C@@H]1OC[C@H](C[C@@H]2O[C@H]2[C@@H](C)[C@H](C)O)[C@@H](O)[C@H]1O	inactive
CC(C)[C@H](NC(=O)[C@H](CC(=O)O)NC(=O)[C@H](CCCCN)NC(=O)[C@@H](N)CCCN=C(N)N)C(=O)N[C@@H](Cc1ccc(O)cc1)C(=O)O (H-RKDVY-OH)	inactive
NC(=O)[C@@H]1CCCN1C(=O)[C@H](Cc1cnc[nH]1)NC(=O)[C@@H]1CCC(=O)N1	inactive
CC[C@H]1OC(=O)[C@H](C)C(=O)[C@H](C)[C@@H](O[C@@H]2O[C@H](C)C[C@H](N(C)C)[C@H]2O)[C@](C)(OC)C[C@@H](C)C(=O)[C@H](C)[C@H]2N(CCCCn3cnc(-c4cccnc4)c3)C(=O)O[C@]12C	inactive
C[N+](C)(C)CCOP(=O)(O)OP(=O)([O-])OC[C@H]1O[C@@H](n2ccc(N)nc2=O)[C@H](O)[C@@H]1O	inactive
Cc1cnc(C(=O)O)c[n+]1[O-]	inactive
C=CC1=C(C(=O)O)N2C(=O)[C@@H](NC(=O)/C(=N/OCC(=O)O)c3csc(N)n3)[C@H]2SC1 (stereo in doubt)	inactive
O=P(O)(O)C(O)(Cn1ccnc1)P(=O)(O)O	inactive
C=CC[N+]1([C@H]2C[C@H]3[C@@H]4CC[C@H]5C[C@H](O)[C@@H](N6CCOCC6)C[C@]5(C)[C@H]4CC[C@]3(C)[C@H]2OC(C)=O)CCCC1	inactive
CC[C@@H](C)[C@@H](N)C1=N[C@H](C(=O)N[C@@H](CC(C)C)C(=O)N[C@@H](CCC(=O)O)C(=O)N[C@@H](C(=O)N[C@@H]2CCCCNC(=O)[C@@H](CC(N)=O)NC(=O)[C@@H](CC(=O)O)NC(=O)[C@@H](Cc3cnc[nH]3)NC(=O)[C@@H](Cc3ccccc3)NC(=O)[C@@H]([C@H](C)CC)NC(=O)[C@@H](CCCN)NC2=O)[C@@H](C)CC)CS1 (X1-LE[d(aIle)][dK][dOrn][dI][dF][dH][dD][dN]; lactam 4-C)	inactive
Nc1cc(Cl)c(NC2=NCCN2)c(Cl)c1	inactive
CCOc1ccc(NC(=S)Nc2ccc(OCC)cc2)cc1	inactive
CCc1ncnc2cc(OC)c(OC)cc12	inactive
Cc1cc(=O)c(C(=O)N[C@@H](C(=O)N[C@@H]2C(=O)N3C(C(=O)O)=C(CSc4nnnn4C)CS[C@H]23)c2ccc(O)cc2)c[nH]1	inactive
CC12CCC(C[N+](C)(CCC[N+](C)(C)C)C1)C2(C)C (configuration not stated)	inactive
CN1C(=O)C[C@@H](C(=O)N[C@@H](Cc2cnc[nH]2)C(=O)N2CCC[C@H]2C(N)=O)NC1=O	inactive
COC(=O)[C@H]1[C@H]2C[C@H]3c4[nH]c5ccccc5c4CCN3C[C@H]2CC[C@@H]1O	inactive
CC[C@@H](C)[C@H](N)C(=O)O	inactive
C/C(=C(/CCO)SSCC1CCCO1)N(C=O)Cc1cnc(C)nc1N (configuration not stated)	inactive

Compound	Potency
C=C(Nc1ccc(OCC)cc1)Nc1ccc(OCC)cc1	inactive
O=C(O)/C=C/C(=O)Nc1ccc(S(=O)(=O)Nc2nccs2)cc1	inactive
CC(C)=CCC/C(C)=C/CC/C(C)=C/CC/C(C)=C/CC1=C(C)C(=O)c2ccccc2C1=O	inactive
CO/N=C(\C(=O)N[C@@H]1C(=O)N2C(C(=O)O)=C(CSc3nc(C)c(CC(=O)O)s3)CS[C@H]12)c1csc(N)n1	inactive
COc1ccc(/C=C/C(=O)O)cc1	inactive
CO/N=C(\C(=O)N[C@@H]1C(=O)N2C(C(=O)[O-])=C(C[n+]3cccc4c3CCC4)CS[C@H]12)c1csc(N)n1	inactive
NCC1CCC(C(=O)O)CC1 (configuration not stated)	inactive
CCN(CC)CCOC[C@H]1O[C@@H](O)[C@H](OCCN(CC)CC)[C@@H](O)[C@@H]1O	inactive
CCC(=O)OC(OP(=O)(CCCCc1ccccc1)CC(=O)N1C[C@H](C2CCCCC2)C[C@H]1C(=O)O)C(C)C (some centres not stated)	inactive
CC(C)=CCC/C(C)=C/CC/C(C)=C/CC/C=C(\C)CC/C=C(\C)CCC=C(C)C	inactive
CCCCCCCCCC(=O)NO	inactive
NCCO/C=C/[C@H](N)C(=O)O	inactive
N=C(N)n1cccn1	inactive
Nc1c(CC(=O)O)cccc1C(=O)c1ccccc1	inactive
Cc1ccc(C(C)(C)c2ccc(C)cc2)cc1	inactive
CO[C@H]1C[C@H](O[C@H]2[C@H](C)[C@@H](O[C@@H]3O[C@H](C)C[C@H](N(C)C)[C@H]3O)[C@@H](C)C[C@]3(CO3)C(=O)[C@H](C)[C@@H](O)[C@@H](C)[C@@H](C)OC(=O)[C@@H]2C)O[C@@H](C)[C@@H]1O	inactive
CC[C@H]1OC(=O)C[C@@H](O)[C@H](C)[C@@H](O[C@@H]2O[C@H](C)[C@@H](O[C@H]3C[C@@](C)(O)[C@@H](O)[C@H](C)O3)[C@H](N(C)C)[C@H]2O)[C@@H](CC=O)C[C@@H](C)C(=O)/C=C/C(C)=C/[C@@H]1CO[C@@H]1O[C@H](C)[C@@H](O)[C@@H](OC)[C@H]1OC	inactive
O=C1c2c(O)cccc2[C@H]([C@@H]2O[C@H](CO)[C@@H](O)[C@H](O)[C@H]2O)c2cc(CO)cc(O)c21	inactive
